Data reported in PubChem BioAssay (Tox21).
Records with an inconclusive call do not appear. Activity calls are given as the source filed them. Unless noted, calls come from the whole dose curve; as a rule, active = well fitted curve in the direction sought with a large enough effect in the repeat runs; inconclusive = weak or mixed curves; inactive = no such curve, though single readings can be large; an effect the other way counts as inactive or inconclusive.

Assays:
[1] = qHTS assay to identify small molecule antagonists of the estrogen receptor alpha (ER-alpha) signaling pathway using the BG1 cell line in the presence of 0.1 nM 17-beta-estradiol - cell viability counter screen (AID 1259241); note: nearly all actives have a fitted effect of over 40% in size
Summary of the method: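 Measures cytotoxicity alongside the ER-alpha antagonist readout: VM7Luc4E2 cells, charcoal-stripped serum, 0.1 nM 17beta-estradiol final, 22 hr compound incubation at 37C, CellTiter-Fluor fluorescence.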

[2] = qHTS assay to identify small molecule antagonists of the androgen receptor (AR) signaling pathway using the MDA cell line in the presence of 0.5 nM R1881 - cell viability counter screen (AID 1259242); note: nearly all actives have a fitted effect of over 45% in size
Summary of the method: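 Fluorescence from CellTiter-Fluor, which reports protease activity of live cells, was read 30 min after reagent addition to MDA-kb2 cells that had been incubated 16 hr with compound and 0.5 nM R1881.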

[3] = target: Androgen receptor (Homo sapiens) (UniProt P10275); assay: qHTS assay to identify small molecule antagonists of the androgen receptor (AR) signaling pathway using the MDA cell line in the presence of 0.5 nM R1881 (AID 1259243); note: nearly all actives have a fitted effect of over 50% in size
Summary of the method: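 Inhibition of R1881 (0.5 nM final) induced reporter signal was measured in human MDA-kb2 cells; note the MMTV promoter also responds to GR. Exposure lasted 16 hr at 37C.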

[4] = target: Estrogen receptor (Homo sapiens) (UniProt P03372); assay: qHTS assay to identify small molecule antagonists of the estrogen receptor alpha (ER-alpha) signaling pathway using the BG1 cell line in the presence of 0.1 nM 17-beta-estradiol (AID 1259244); note: nearly all actives have a fitted effect of over 50% in size
Summary of the method: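 Quantitative high-throughput screen in VM7Luc4E2 cells: compound plus 0.1 nM E2 (final), 22 h, 37C, 5% CO2; ONE-Glo added, 30 min room temperature, luminescence measured.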

[5] = qHTS assay to identify small molecule HDAC inhibitors (AID 1259364); note: top concentration of the series differs between compounds; nearly all actives have a fitted effect of over 45% in size
Summary of the method: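 Endogenous HDAC class I/II activity was measured in wild-type HCT-116 cells by HDAC-Glo luminescence after 2 h compound treatment.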

[6] = qHTS assay to identify small molecule HDAC inhibitors - cell viability counter screen (AID 1259365); note: series mostly up to about 92 µM; nearly all actives have a fitted effect of over 50% in size
Summary of the method: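 Following a 2hr exposure of overnight-plated wild-type HCT-116 cells to DMSO-delivered compounds, CellTiter-Glo was added and luminescence recorded after 30min at room temperature.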

[7] = qHTS assay to identify small molecule agonists of the sonic hedgehog signaling (Shh) pathway - cell viability counter screen (AID 1259366); note: nearly all actives have a fitted effect of over 50% in size
Summary of the method: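 After a 4hr attachment at 37C, NIH/3T3 cells bearing an integrated Gli1-driven luciferase reporter were dosed with compounds. Treatment lasted 24hr, with the final hour including CellTiter-Fluor for a fluorescence viability measurement.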

[8] = qHTS assay to identify small molecule antagonists of the sonic hedgehog signaling (Shh) pathway - cell viability counter screen (AID 1259367); note: nearly all actives have a fitted effect of over 55% in size
Summary of the method: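 Cells: 3T3 Gli1-Luc, 2,000/well, 4 hr pre-incubation. Compounds in DMSO, then conditioned medium. Incubation 24 hr, 37C, 5% CO2. CellTiter-Fluor at 23 hr, 1 hr, fluorescence.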

[9] = qHTS assay to identify small molecule agonists of the sonic hedgehog signaling (Shh) pathway (AID 1259368; calls by dose curve;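 note: NIH/3T3-derived 3T3Gli1-Luc cells carrying a stable Gli1-driven firefly luciferase reporter; series mostly up to about 92 µM; nearly all actives have a fitted effect of over 15% in size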)
Summary of the method: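 Luminescent signal was taken as a measure of Gli1-controlled luciferase expression in stably transfected NIH/3T3-derived cells that had been treated for 24 hr with compounds delivered in DMSO.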

[10] = qHTS assay to identify small molecule antagonists of the sonic hedgehog signaling (Shh) pathway (AID 1259369; calls by dose curve; note: nearly all actives have a fitted effect of over 45% in size)
Summary of the method: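 Screening used 3T3Gli1-Luc cells at 2,000 per well, compounds delivered in DMSO, and conditioned medium as agonist stimulus; plates incubated 24hr at 37 C and 5% CO2 before a 30min luciferase step.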

[11] = target: Estrogen receptor beta (Homo sapiens) (UniProt Q92731); assay: qHTS assay to identify small molecule agonists of the estrogen receptor beta (ER-beta) signaling pathway (AID 1259377; active = well fitted activation curve with a large enough effect in the signal ratio in the repeat runs, not every such curve was filed as active; the % refers to the signal ratio)
Summary of the method: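 In HEK293T cells bearing a UAS-beta-lactamase reporter under ER-beta control, DMSO-delivered compounds were incubated for 16 hr at 37C. Activity was detected as fluorescence 2 hours after LiveBLAzer B/G FRET substrate addition.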

[12] = target: Estrogen receptor beta (Homo sapiens) (UniProt Q92731); assay: qHTS assay to identify small molecule antagonists of the estrogen receptor beta (ER-beta) signaling pathway (AID 1259378; active = well fitted inhibition curve with a large enough effect in the signal ratio in the repeat runs, not every such curve was filed as active; the % refers to the signal ratio)
Summary of the method: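 Antagonist mode: compounds added to beta-lactamase reporter HEK293T ER-beta-UAS cells stimulated with E2 (1nM final), 16 hr at 37C. LiveBLAzer B/G FRET substrate, 2 hours room temperature, fluorescence read-out.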

[13] = qHTS assay to identify small molecule agonists of the androgen receptor (AR) signaling pathway in the presence of an antagonist - cell viability counter screen (AID 1259379);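 note: MDA-kb2 human breast cancer cells carrying an MMTV luciferase reporter; series mostly up to about 92 µM; nearly all actives have a fitted effect of over 25% in size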
Summary of the method: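 In MDA-kb2 cells (human breast carcinoma, MMTV-luciferase), compounds at 15 concentrations plus 3.0uM nilutamide; 16 hr, 37C, 0% CO2; CellTiter-Fluor fluorescence read for viability.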

[14] = qHTS assay to identify small molecule agonists of the estrogen receptor beta (ER-beta) signaling pathway - cell viability counter screen (AID 1259380); note: nearly all actives have a fitted effect of over 30% in size
Summary of the method: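 Viability of ER-beta-UAS-bla HEK293T cells was determined by CellTiter-Glo luminescence following 16 hr treatment with test compounds at 37C.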

[15] = target: Androgen receptor (Homo sapiens) (UniProt P10275); assay: qHTS assay to identify small molecule agonists of the androgen receptor (AR) signaling pathway in the presence of an antagonist (AID 1259381; calls by dose curve; note: nearly all actives have a fitted effect of over 15% in size)
Summary of the method: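 Here, 15-concentration compound series were pin-transferred onto MDA-kb2 MMTV-luciferase cells already dosed with nilutamide (3.0uM final). After 16hr at 37C, ONE-Glo was added and luminescence read 30min later at room temperature.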

[16] = qHTS assay to identify small molecule antagonists of the estrogen receptor beta (ER-beta) signaling pathway - cell viability counter screen (AID 1259382);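 note: HEK293T cells carrying ER-beta-UAS-bla reporter stimulated with estradiol; series mostly up to about 92 µM; nearly all actives have a fitted effect of over 55% in size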
Summary of the method: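 Tox21 10K library tested in qHTS format on ER-beta-bla HEK293T cells stimulated with 1nM E2; 16 hr treatment at 37C. Same-well CellTiter-Glo luminescence served as the cell viability measure.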

[17] = target: Estrogen receptor (Homo sapiens) (UniProt P03372); assay: qHTS assay to identify small molecule agonists of the estrogen receptor alpha (ER-alpha) signaling pathway in the presence of an antagonist (AID 1259383; calls by dose curve; note: top concentration of the series differs between compounds; nearly all actives have a fitted effect of over 15% in size)
Summary of the method: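 In VM7Luc4E2 cells, 4,000 per well, compounds at 15 concentrations were co-incubated 22hr at 37C with 10.0nM final ICI-182,780. Luminescence from the stably transfected 4×ERE-luciferase reporter was recorded 30min after ONE-Glo addition.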

[18] = qHTS assay to identify small molecule agonists or antagonists of the thyroid stimulating hormone receptor (TSHR) signaling pathway - wild type cell line counter screen (AID 1259384; calls by dose curve)
Summary of the method: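 Counter screen in untransfected Hek293: compounds (15-point titration, triplicate) plus phosphodiesterase inhibitor Ro20-1724 added after 18 h plating; 30 min RT. Intracellular cAMP via competitive d2/cryptate immunoassay, 1 h incubation.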

[19] = target: Thyrotropin receptor (Homo sapiens) (UniProt P16473); assay: qHTS assay to identify small molecule antagonists of the thyroid stimulating hormone receptor (TSHR) signaling pathway (AID 1259385; calls by dose curve; note: nearly all actives have a fitted effect of over 20% in size)
Summary of the method: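 Antagonist mode: compound-treated TSHR-expressing HEK293 cells were stimulated with 1.5 ng/mL TSH (final) in presence of Ro20-1724 for 30 min at RT. HTRF cAMP detection after 1 h; each compound tested at 15 concentrations, triplicate.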

[20] = qHTS assay to identify small molecule phospholipidosis (PLD) inducers (AID 1259344; active = well fitted curve in the direction sought with a large enough effect; an effect the other way counts as inactive or inconclusive)
Summary of the method: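 Phospholipidosis is scored by imaging LipidTOX-stained pits in HepG2 cells exposed to compound for 24 h at 37 C; pit counts and integrated intensities per well and per cell serve as outputs.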

Measured: Potency

Androgen receptor (Homo sapiens), sequence (P10275 whole entry, looked up): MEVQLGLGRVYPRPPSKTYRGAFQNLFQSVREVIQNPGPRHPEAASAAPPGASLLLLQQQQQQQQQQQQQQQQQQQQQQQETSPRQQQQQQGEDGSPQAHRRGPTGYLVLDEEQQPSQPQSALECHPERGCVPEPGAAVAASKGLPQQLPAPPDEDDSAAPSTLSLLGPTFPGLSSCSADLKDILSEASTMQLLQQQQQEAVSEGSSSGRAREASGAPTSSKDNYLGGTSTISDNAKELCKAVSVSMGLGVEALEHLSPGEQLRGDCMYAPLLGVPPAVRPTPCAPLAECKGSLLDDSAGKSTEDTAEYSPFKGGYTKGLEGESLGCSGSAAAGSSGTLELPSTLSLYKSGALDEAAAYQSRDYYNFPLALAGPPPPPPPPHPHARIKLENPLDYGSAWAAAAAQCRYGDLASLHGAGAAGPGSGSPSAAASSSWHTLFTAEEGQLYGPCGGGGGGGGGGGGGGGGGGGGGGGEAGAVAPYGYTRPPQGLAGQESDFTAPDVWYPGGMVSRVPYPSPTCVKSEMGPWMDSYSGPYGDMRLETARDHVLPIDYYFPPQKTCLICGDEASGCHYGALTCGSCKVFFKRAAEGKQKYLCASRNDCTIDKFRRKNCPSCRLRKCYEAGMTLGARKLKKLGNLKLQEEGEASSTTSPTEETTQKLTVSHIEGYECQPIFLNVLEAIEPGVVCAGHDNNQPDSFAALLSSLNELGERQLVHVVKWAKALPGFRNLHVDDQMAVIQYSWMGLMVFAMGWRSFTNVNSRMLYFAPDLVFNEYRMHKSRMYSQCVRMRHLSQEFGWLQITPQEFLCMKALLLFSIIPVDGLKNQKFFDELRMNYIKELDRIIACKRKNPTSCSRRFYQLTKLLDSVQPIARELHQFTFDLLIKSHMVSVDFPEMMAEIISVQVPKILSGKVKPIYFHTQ
Estrogen receptor (Homo sapiens), sequence (P03372 whole entry, looked up): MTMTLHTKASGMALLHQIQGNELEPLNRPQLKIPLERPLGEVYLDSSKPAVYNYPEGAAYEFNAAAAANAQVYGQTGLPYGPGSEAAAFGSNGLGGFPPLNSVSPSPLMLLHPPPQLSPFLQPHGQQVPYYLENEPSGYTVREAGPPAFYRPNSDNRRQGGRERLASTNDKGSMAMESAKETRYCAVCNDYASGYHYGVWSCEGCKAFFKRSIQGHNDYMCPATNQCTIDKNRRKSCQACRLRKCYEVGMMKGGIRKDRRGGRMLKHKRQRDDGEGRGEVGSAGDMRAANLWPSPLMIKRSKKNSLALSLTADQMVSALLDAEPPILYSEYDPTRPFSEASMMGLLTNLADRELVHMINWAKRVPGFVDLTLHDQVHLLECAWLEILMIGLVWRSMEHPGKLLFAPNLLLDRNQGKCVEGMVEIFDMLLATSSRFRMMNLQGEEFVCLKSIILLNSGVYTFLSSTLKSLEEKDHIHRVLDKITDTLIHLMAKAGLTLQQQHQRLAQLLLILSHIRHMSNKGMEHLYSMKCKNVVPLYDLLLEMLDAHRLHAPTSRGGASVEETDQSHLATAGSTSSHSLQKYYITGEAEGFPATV
Estrogen receptor beta (Homo sapiens), sequence (Q92731 whole entry, looked up): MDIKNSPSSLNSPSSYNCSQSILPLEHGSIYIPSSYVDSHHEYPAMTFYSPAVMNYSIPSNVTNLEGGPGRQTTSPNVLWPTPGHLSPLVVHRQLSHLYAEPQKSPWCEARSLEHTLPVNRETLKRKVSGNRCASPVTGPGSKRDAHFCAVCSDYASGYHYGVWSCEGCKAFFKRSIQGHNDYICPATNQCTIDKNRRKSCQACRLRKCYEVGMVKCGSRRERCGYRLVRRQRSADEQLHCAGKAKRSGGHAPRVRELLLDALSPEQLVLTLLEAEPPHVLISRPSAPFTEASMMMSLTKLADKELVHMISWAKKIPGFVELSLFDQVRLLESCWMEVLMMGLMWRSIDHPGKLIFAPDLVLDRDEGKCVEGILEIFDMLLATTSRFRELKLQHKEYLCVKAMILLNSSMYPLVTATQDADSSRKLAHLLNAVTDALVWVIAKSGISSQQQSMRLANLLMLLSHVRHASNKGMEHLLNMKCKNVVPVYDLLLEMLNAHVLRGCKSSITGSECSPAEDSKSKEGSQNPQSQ
Thyrotropin receptor (Homo sapiens), sequence (P16473 whole entry, looked up): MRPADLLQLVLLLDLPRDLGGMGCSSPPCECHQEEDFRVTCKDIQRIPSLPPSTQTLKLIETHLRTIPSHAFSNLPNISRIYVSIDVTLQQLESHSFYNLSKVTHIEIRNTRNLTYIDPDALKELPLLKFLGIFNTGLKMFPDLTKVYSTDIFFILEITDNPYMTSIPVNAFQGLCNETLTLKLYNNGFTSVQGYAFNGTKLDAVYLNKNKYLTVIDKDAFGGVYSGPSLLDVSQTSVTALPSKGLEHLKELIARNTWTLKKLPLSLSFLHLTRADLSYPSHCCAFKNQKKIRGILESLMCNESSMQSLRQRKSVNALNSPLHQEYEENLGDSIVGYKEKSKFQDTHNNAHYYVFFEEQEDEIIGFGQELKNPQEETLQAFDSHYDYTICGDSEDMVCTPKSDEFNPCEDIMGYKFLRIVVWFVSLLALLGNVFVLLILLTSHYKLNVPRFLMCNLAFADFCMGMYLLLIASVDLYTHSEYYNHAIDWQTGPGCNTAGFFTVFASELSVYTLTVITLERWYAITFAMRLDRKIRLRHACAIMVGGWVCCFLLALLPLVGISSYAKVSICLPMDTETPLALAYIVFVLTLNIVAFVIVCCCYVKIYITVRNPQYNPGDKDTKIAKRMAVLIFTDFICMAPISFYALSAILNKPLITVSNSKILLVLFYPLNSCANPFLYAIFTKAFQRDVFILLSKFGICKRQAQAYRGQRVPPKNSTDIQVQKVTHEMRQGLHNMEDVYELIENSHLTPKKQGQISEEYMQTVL

CC(=O)SCc1ccco1
not listed: [20]
inactive: all other assays above

Cc1cc(NC(=O)C(=O)O)cc(C)c1Oc1ccc(O)c2c1CCC2
not listed: [11] | [12] | [14] | [18] | [19] | [20]
inactive: all other assays above

COCCOCCOCCOCCOC
not listed: [6] | [14] | [16] | [19] | [20]
inactive: all other assays above

CCCOc1ccc2nc(NC(=O)OC)[nH]c2c1
not listed: [5] | [11] | [12] | [19]
inactive: all other assays above
